The inhibition is the relative decrease from the control value, in per cent.

Our source for the inhibition values is PubChem BioAssay.

The structures appear in SMILES notation. A number with no mark means an inactive call. How the calls were made is not given here.

The target of the assay is L-lactate dehydrogenase (Plasmodium falciparum (isolate CDC / Honduras)) (UniProt Q27743). The assay is described as follows: PfLDH activity inhibition – cell lysate, 3D7 strain, counter-screen for P. falciparum growth inhibition project (AID 2304).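 Further: 0% = vehicle and 100% = reference inhibitor.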 As to conditions: P. falciparum 3D7 crude extract, LDH APAD/NBT absorbance; at 2 µM; hits give high values. Background: Counterscreens check selectivity or assay interference.
Sequence of L-lactate dehydrogenase (Plasmodium falciparum (isolate CDC / Honduras)) (Q27743 whole entry, looked up): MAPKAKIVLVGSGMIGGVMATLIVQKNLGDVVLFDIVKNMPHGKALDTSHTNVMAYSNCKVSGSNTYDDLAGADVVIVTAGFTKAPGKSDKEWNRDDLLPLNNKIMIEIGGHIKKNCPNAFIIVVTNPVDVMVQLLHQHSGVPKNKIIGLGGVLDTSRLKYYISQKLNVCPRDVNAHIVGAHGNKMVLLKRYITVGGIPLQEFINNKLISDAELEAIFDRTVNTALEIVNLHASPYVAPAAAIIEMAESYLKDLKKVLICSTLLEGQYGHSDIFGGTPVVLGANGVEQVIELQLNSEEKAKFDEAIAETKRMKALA
On to `OCCc1ccc(Nc2nccc(-c3nnc4ccccn34)n2)cc1`, for which the inhibition is 6%.

Take `COc1ccc(Cn2ccc3c4c(N)nc(N)nc4ccc32)cc1`: the inhibition was 7%.

On to `O=C(NCCSCc1c(F)cccc1Cl)c1cnc2c(c1)nc(-c1cnc(-c3ccccc3)[nH]1)n2CCc1cnc[nH]1`, for which the inhibition is 0%.

`O=C(CSc1nccn1C1CCCC1)Nc1cc(C(F)(F)F)ccc1Cl`: the inhibition was -2%.

Regarding `OC(CNCc1ccccc1OCc1ccccc1)c1cccc(Br)c1` (stereo not drawn), the inhibition is 0%.

For the compound `NC1CCN(Cc2cccc(-c3ccc(-c4nc5ccccc5[nH]4)s3)c2)C1` (stereo not drawn), the inhibition is -1%.

For `CN1CCN(c2ccc(-c3cc(-c4ccncc4)c(-c4ccc(Cl)c(O)c4)o3)cc2)CC1`, the inhibition was -4%.

Regarding `CC(C)C1=C[C@H]2C[C@]3(C4OCCO4)[C@@H]4CC[C@@H](C)[C@H]4C[C@@]2(C(=O)OCC2COCO2)[C@]13C(=O)OC(c1ccccc1)c1ccccc1` (stereo partly drawn), the inhibition is 4%.

As for `Cc1ccc(CNC(=O)[C@H](CCCN)Nc2nc(Nc3ccccc3)ncc2C)cc1`, the inhibition is -2%.

Turning to `CCn1c(Sc2ccc([N+](=O)[O-])c(C#N)c2)nnc1-c1ccc(Cl)cc1`, the inhibition is -2%.

Take `Cc1cccc(NC(=O)Nc2cccc(-c3ccc(-c4nc5ccc(C(F)(F)F)cc5[nH]4)cc3)c2)c1`: the inhibition is -1%.

Take `CN1CCCC(CN2CCN(Cc3cccc(-c4ccc(-c5nc6ccc(F)cc6[nH]5)cc4)c3)CC2)C1` (stereo not drawn): the inhibition was -1%.

Regarding `CN1CCC(N2CCN(CCOc3cc(NC(=O)/C=C/c4ccccc4Cl)ccc3Br)CC2)CC1`, the inhibition is -1%.
